Prx2 Sm inh – inhibitors of Schistosoma mansoni peroxiredoxin 2 | Potency, µM | hit rate 0.07% among 65,000 | S. mansoni Prx2 activity coupled to TGR/GSH (TGR is thioredoxin glutathione reductase), NADPH fluorescence loss, qHTS | AID 448
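qHTS, coupled TGR/Prx2 format; 15 min compound preincubation at RT; reaction started with H2O2 (2.5 mM aliquot); kinetic NADPH fluorescence decrease, ex 365/em 450 nm.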
AmpC inh det – inhibitors of E. coli AmpC beta-lactamase with detergent | purified AmpC, nitrocefin hydrolysis with detergent | Potency, µM (titrated, usually from 28.7 µM), without a hit: top-dose activity change, negative = inhibition | P00811 | hit rate 0.09% among 71,000; active means well fitted curve in the direction sought with a large enough effect; inconclusive means small, poorly fitted or top-dose-only effect; further: on the % scale 0 is the no-effect control and ±100 the full control effect
Target sequence (P00811 whole entry, looked up): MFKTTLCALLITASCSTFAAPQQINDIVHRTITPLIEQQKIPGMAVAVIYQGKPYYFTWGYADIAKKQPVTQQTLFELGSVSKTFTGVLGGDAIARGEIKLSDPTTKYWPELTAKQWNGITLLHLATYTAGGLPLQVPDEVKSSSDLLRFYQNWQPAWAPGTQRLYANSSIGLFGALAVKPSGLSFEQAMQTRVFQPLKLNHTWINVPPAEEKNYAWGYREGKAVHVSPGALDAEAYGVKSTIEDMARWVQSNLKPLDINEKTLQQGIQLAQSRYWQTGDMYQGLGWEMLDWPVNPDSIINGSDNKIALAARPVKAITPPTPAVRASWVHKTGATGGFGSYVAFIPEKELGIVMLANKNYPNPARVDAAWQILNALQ
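E. coli AmpC (5.3 nM) in 20 mM phosphate pH 7.0 with 0.01% Triton X-100, preincubated 15 min RT with compound; nitrocefin (2 uL of 800 uM stock) hydrolysis followed by 480 nm absorbance every 20 s over 4 min.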
LT uptake inh – anthrax lethal toxin internalization inhibition; Cells, anthrax lethal toxin internalization, FRET ratio (460/530); Potency, µM (top dose mostly 40 µM), inactives show at the highest dose activity change, negative = inhibition, most hits filed as inhibitors; hit rate 0.67% among 70,000; further: on the % scale 0 is the no-effect control and ±100 the full control effect; nearly all actives have a fitted effect of over 50% in size
AmpC inh no det – blocks E. coli AmpC beta-lactamase in absence of detergent; Potency, µM (titrated, usually from 28.7 µM), for inactives: at the highest dose activity change, negative = inhibition; P00811; AmpC nitrocefin hydrolysis, absorbance 480 nm, no detergent; hit rate 1.8% among 71,000; further: % of control where 0% means no effect
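AmpC in 20 mM phosphate buffer pH 7.0 was preincubated 15 min at room temperature with compounds. Nitrocefin (800 uM stock) was then added and hydrolysis followed at 480 nm every 20 s for 4 min.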
The depositor's hits bear a star; [ ] = dose if it differs, or a comment. Hits are enriched below; roughly 2.6% of the tested compounds scored in any of these assays. Unless noted, the call rests on the fitted dose curve. Potency means the concentration at half of the fitted maximal effect.

How did CC(=O)Nc1c(C)cc(OCC(=O)O)cc1C do in these assays?
Prx2 Sm inh: >57; AmpC inh det: -2%[5.75 µM]; LT uptake inh: -1%[8 µM]; AmpC inh no det: -1%[5.75 µM]

What do the screens show for `CCOC(=O)c1cnc2c(C)c(Cl)ccc2c1N1CCOCC1`?
Prx2 Sm inh: >57; AmpC inh det: 14%; LT uptake inh: 0%; AmpC inh no det: 4µM*[single pt active]

How did O=C(c1ccco1)N1CCN(c2ncnc3c2cnn3-c2ccccc2)CC1 do in these assays?
Prx2 Sm inh: >57; AmpC inh det: -4%; AmpC inh no det: -1%

How did CN(C)c1ccc(/C=c2\sc3n(c2=O)CCCN=3)cc1 do in these assays?
Prx2 Sm inh: >57; AmpC inh det: -7%; LT uptake inh: -3%; AmpC inh no det: 25%

What do the screens show for `COc1ccc(C2CC(=O)c3cnc(NC(=O)c4ccccc4)nc3C2)cc1OC` (centres undefined)?
Prx2 Sm inh: >57; AmpC inh det: 9%; LT uptake inh: -25%; AmpC inh no det: 4µM*[single pt active]

Results for O=C(Nc1cccc(F)c1)N1CC2(CCN(C(=O)c3ccncc3)CC2)C1 ?
Prx2 Sm inh: >57; AmpC inh det: 16%; LT uptake inh: 7%; AmpC inh no det: 86%

What do the screens show for `COc1ccccc1NC(=O)N1CCN(c2ccccn2)CC1`?
Prx2 Sm inh: >57; AmpC inh det: 13%; LT uptake inh: 6%; AmpC inh no det: 4µM*[single pt active]

What do the screens show for `CC(C)CN1CCC2(CC1)CCN(C(=O)c1cnccn1)CC2`?
Prx2 Sm inh: >57; AmpC inh det: -4%; LT uptake inh: 15%; AmpC inh no det: -2%

Results for COc1ccc(-c2[nH]ncc2-c2cnn(-c3ccccc3)c2)c(O)c1 ?
Prx2 Sm inh: >57; AmpC inh det: 9%; LT uptake inh: 13µM*; AmpC inh no det: -16%

What do the screens show for `O=C(C1CC(c2ccc(F)cc2)=NO1)N1CCc2ccccc2C1` (centres undefined)?
Prx2 Sm inh: >57; AmpC inh det: 12%; LT uptake inh: inconclusive; AmpC inh no det: 4µM*[single pt active]

Results for CN1CCN(c2ncc3nc(-c4ccccc4)c(=O)n(C)c3n2)CC1 ?
Prx2 Sm inh: >57; AmpC inh det: 2%; LT uptake inh: inconclusive; AmpC inh no det: 36%

How did O=C(NCc1ccc(F)cc1)c1cc2n(n1)C(C(F)(F)F)CC(C1CC1)N2 (centres undefined) do in these assays?
Prx2 Sm inh: >57; AmpC inh det: 11%; LT uptake inh: -3%; AmpC inh no det: 4µM*[single pt active]

Results for CCOC(=O)C1CCCN(c2c(Nc3cccc(C)c3)c(=O)c2=O)C1 (centres undefined) ?
AmpC inh det: 12%; LT uptake inh: 1%; AmpC inh no det: 4µM*[single pt active]

What do the screens show for `CCOC(=O)N1CCN(CC(=O)Nc2cc3c(cc2C(C)=O)OCO3)CC1`?
Prx2 Sm inh: >57; AmpC inh det: 0%; LT uptake inh: 9%; AmpC inh no det: 7%

What do the screens show for `COc1ccc(S(=O)(=O)Cc2ccc(C(=O)NCc3cccnc3)o2)cc1`?
Prx2 Sm inh: >57; AmpC inh det: 16%; LT uptake inh: -9%; AmpC inh no det: 4µM*[single pt active]

What do the screens show for `Cc1ccnc(NC2c3ccccc3C(=O)N2Cc2ccccc2Cl)c1` (centres undefined)?
Prx2 Sm inh: >57; AmpC inh det: 12%; LT uptake inh: -6%; AmpC inh no det: 4µM*[single pt active]

Results for Cc1cccc(-c2nc3ccccc3c3nncn23)c1 ?
AmpC inh det: 3%; LT uptake inh: -12%; AmpC inh no det: 16%

Results for Cc1ccccc1-c1ccc2ncnc(NCc3cccs3)c2c1 ?
Prx2 Sm inh: >57; AmpC inh det: 14%; LT uptake inh: inconclusive; AmpC inh no det: -1%

What do the screens show for `C[C@H]1C(=O)O[C@H]2CCN3CC=C(COC(=O)[C@](C)(O)[C@@]1(C)O)[C@H]23`?
Prx2 Sm inh: >57; AmpC inh det: -2%; LT uptake inh: 3%; AmpC inh no det: -5%

What do the screens show for `CCN1CCN(C(=O)C2CC(c3ccc(F)cc3)=NO2)CC1` (centres undefined)?
Prx2 Sm inh: >57; AmpC inh det: 13%; LT uptake inh: -7%; AmpC inh no det: 4µM*[single pt active]

How did O=C(C1CCCN1S(=O)(=O)c1cccc2cccnc12)N1CCc2ccccc21 (centres undefined) do in these assays?
Prx2 Sm inh: >57; AmpC inh det: 9%; LT uptake inh: 6%; AmpC inh no det: 39%
